# From PubChem BioAssay
# Rows were chosen to be rich in hits. Some 1.3% of all compounds tested hit in one or more screens of this group.
# RAD52 anneal inh = blocks human RAD52 DNA annealing; actives 0.46% (n = 360,000); inhibition, % at 18.7 µM; AID 651710; recombinant RAD52 DNA annealing, FRET fluorescence;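 active = every replicate showing at least 50% inhibition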
# MIN6 prolif-1 = induces beta-cell replication in MIN6 cells. MIN6 cells proliferation, ATPlite luminescence, 48 h; cells starved in 0.2% serum; 100% = growth in 10% serum. proliferation, % at 10 µM. actives 0.29% (n = 330,000);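 active = compounds whose signal lies at least 3.5 SD above the mean of all wells on their plate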
# UBC13 inh = human UBC13 polyubiquitination inhibition; UBC13 polyubiquitin chain formation, TR-FRET; inhibition, % at 20 µM; actives 0.47% (n = 330,000); in the data active = inhibition above about 45%, passing the limit was not always enough
# DNA FID counter = fluorescent intercalator displacement, NS3 helicase counter-screen; inhibition, % at 7.9 µM; actives 0.17% (n = 290,000); DNA fluorescent intercalator displacement, fluorescence; in the data active = inhibition above about 37%;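 note: higher means more ethidium bromide displaced from hairpin DNA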
# PREPL inh = inhibitors of human prolyl oligopeptidase-like enzyme PREPL | Q4J6C6 | recombinant PREPL, fluorescence polarization activity-based probe | inhibition, % at 5.96 µM | actives 0.68% (n = 320,000); in the data active = inhibition above about 43%
# Target sequence (Q4J6C6 whole entry, looked up): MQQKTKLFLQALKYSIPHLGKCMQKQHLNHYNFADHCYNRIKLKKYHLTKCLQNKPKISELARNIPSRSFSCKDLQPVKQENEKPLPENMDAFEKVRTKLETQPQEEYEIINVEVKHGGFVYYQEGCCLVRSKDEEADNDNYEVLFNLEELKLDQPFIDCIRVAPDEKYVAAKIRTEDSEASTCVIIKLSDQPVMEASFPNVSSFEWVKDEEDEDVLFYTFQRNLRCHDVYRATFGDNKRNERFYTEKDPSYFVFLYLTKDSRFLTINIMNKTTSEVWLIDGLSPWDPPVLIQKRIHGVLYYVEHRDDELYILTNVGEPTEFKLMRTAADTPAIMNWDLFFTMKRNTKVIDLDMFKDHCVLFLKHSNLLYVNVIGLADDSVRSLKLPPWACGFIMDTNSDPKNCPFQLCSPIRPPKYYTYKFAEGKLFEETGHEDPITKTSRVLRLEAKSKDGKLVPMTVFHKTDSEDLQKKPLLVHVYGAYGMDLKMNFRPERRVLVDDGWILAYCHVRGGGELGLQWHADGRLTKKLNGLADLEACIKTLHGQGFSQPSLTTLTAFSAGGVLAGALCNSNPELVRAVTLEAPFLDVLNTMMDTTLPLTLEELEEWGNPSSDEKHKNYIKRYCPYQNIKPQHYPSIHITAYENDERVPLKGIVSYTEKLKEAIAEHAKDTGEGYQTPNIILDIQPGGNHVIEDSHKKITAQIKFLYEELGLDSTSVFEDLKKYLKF
# RAD54 branch = RAD54 (human) branch migration inhibition; actives 0.14% (n = 360,000); Q92698; AID 602329; RAD54 Holliday junction branch migration, FAM/BHQ fluorescence; inhibition, % at 10.4 µM;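 active = mean normalized replicate activity at least 40 and at least half of replicates scoring 40 or more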;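 note: inhibitors cause a drop in the FAM fluorescence signal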
# MIN6 prolif-2 = MIN6 beta-cell replication induction, confirmed; 920 tested, under 10 active; proliferation increase, % at 50 µM; MIN6 beta-cell proliferation, ATPlite luminescence, 48 h; cells kept in 0.2% serum; scaled between 0.2% and 10% serum; shares compounds with MIN6 prolif-1; AID 463095;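 active = proliferation increase above 40% at any of the four tested concentrations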
# Hits are given with their value; i = inactive; nt = no result shown.
SMILES,RAD52 anneal inh,MIN6 prolif-1,UBC13 inh,DNA FID counter,PREPL inh,RAD54 branch,MIN6 prolif-2
COc1ccc(COC(=O)C2=C(C)NC(=O)NC2c2ccc(OC)c(OC)c2)cc1 (stereo not given),i,6.2,i,i,i,i,i
O=C(CCn1c(=O)oc2ccccc21)Nc1ccc(N2CCOCC2)cc1,i,i,i,i,i,i,nt
O=C(c1cccc2ccccc12)n1nnc2ccccc21,nt,10.2,i,i,i,nt,i
C[C@@H]1CCCCO[C@@H](CN(C)S(=O)(=O)c2ccc(F)cc2)[C@H](C)CN([C@@H](C)CO)C(=O)c2cc(NS(=O)(=O)c3ccc(F)cc3)ccc2O1,nt,nt,nt,nt,nt,i,nt
C[C@@H](NC(=O)C[C@@H]1C[C@H]2c3cc(NC(=O)c4cccnc4)ccc3O[C@H]2[C@@H](CO)O1)c1ccccc1,i,nt,nt,nt,nt,i,nt
COc1ccc(NC(=S)N(Cc2ccc(C(=O)O)cc2)Cc2ccc(OC)c(OC)c2)cc1,i,9.2,i,i,i,i,i
CCOC(=O)Cn1c(=O)n(Cc2ccco2)c(=O)c2ccc(C(=O)NC3CCCC3)cc21,i,12.5,i,i,i,i,i
COCC(=O)N1[C@H](C#N)[C@@H](c2ccc(-c3cccc(F)c3)cc2)[C@@H]1CO,i,nt,nt,nt,nt,i,nt
COc1ccccc1NC(=O)CCCN1C(=O)C(c2ccccc2)Oc2cccnc21 (stereo not given),i,12.6,i,i,i,i,i
CCN1CCN(C(=O)Cn2ncc3ccsc3c2=O)CC1,i,9.8,i,i,i,i,i
COCCn1c(-c2ccccc2)csc1=Nc1cccnc1,i,i,i,i,i,nt,nt
COc1ccc(NC(=O)Nc2cccc3c2O[C@@H](CN(C)Cc2ccccc2)[C@H](C)CN([C@H](C)CO)C3=O)cc1,i,nt,nt,nt,nt,i,nt
COc1ccccc1CNc1nc(=S)[nH]c2cc(OC)c(OC)cc12,i,i,i,i,i,i,nt
C#CCOCCOCCOCCNc1nc(N2CCN(C(=O)CCCCCCCCCCNC(=O)[C@H](CO)n3cc(CCCSC)nn3)CC2)nc(N2CCN(C(=O)CCCCCCCCCCNC(=O)[C@H](CO)n3cc(CCCSC)nn3)CC2)n1,i,i,i,nt,i,i,nt
CC(C)(CN1CCc2ccccc2C1)NS(=O)(=O)c1ccccc1,i,7.7,i,i,i,nt,i
OCCC1CN(Cc2ccccc2O)CCN1CCc1ccccc1 (stereo not given),i,7.9,i,i,i,nt,i
CC(C)n1c(N2CCN(C(=O)NCc3ccccc3)CC2)nc2ccccc21,nt,8.4,i,i,i,i,i
CSc1ccccc1NC(=O)CN(Cc1ccc(Cl)cc1)S(C)(=O)=O,nt,5.0,i,i,i,i,i
CCOc1ccc(C=NNc2ccc(S(=O)(=O)Nc3ccccc3C(=O)O)cc2[N+](=O)[O-])cc1OC,nt,i,i,nt,i,nt,nt
Cc1[nH]n(-c2nc(-c3ccccc3)cc(=O)[nH]2)c(=O)c1CCO,i,9.6,i,i,i,i,i
CCOc1ccc(/C=N/n2c(SC)nnc2-c2ccccc2)cc1OCC,nt,8.2,i,i,i,i,i
COc1ccc(C(=O)COC(=O)c2cc(S(=O)(=O)N3CCCCC3)ccc2N2CCOCC2)c(OC)c1,i,11.1,i,nt,i,i,i
CC(=O)c1sc(N/N=C\c2ccc(N(C)C)cc2)nc1C,i,6.6,i,i,i,i,i
O=C(CSc1nnc(CNC(=O)c2cccs2)o1)Nc1cccc(C(F)(F)F)c1,nt,5.1,i,i,i,i,i
C#CCOCCOCCOCCNc1nc(N2CCN(C(=O)C([C@@H](C)CC)n3cc(C(N)CC(C)C)nn3)CC2)nc(N2CCN(C(=O)[C@H](CCCCN)n3cc(C(N)COC(=O)C(F)(F)F)nn3)CC2)n1 (stereo not given in full),nt,i,i,nt,i,nt,nt
SMILES,RAD52 anneal inh,MIN6 prolif-1,UBC13 inh,DNA FID counter,PREPL inh,RAD54 branch,MIN6 prolif-2
CSc1ccccc1NC(=O)CN(Cc1ccccc1)S(C)(=O)=O,nt,i,i,i,i,i,nt
O=C(C[C@H]1CC[C@@H]2[C@H](COC[C@@H](O)CN2CCC(F)(F)F)O1)NCc1ccc2c(c1)OCO2,i,nt,nt,nt,nt,i,nt
COc1cccc(CNc2nc3cc(-c4ccc(C(=O)N5CCN(C)CC5)cc4)sc3c(=O)n2C)c1,i,nt,nt,nt,nt,i,nt
COc1ccc(NC(=O)/C(C#N)=C/c2ccc(OCCN3CCOCC3)c(OC)c2)c(OC)c1,nt,11.3,i,i,i,i,i
CO[C@H]1CN(C)C(=O)c2ccc(NS(=O)(=O)c3ccccc3C)cc2OC[C@H](C)N(C)C[C@@H]1C,i,nt,nt,nt,nt,nt,nt
COc1ccc(C(=O)COC(=O)c2cc([N+](=O)[O-])ccc2N2CCOCC2)c(OC)c1,i,12.3,i,nt,i,i,i
COCCCn1c(C(=O)NC2CCCCC2C)cc2c(=O)n3cccc(C)c3nc21 (stereo not given),i,4.9,i,i,i,i,i
CCOC(=O)C1CCN(C(=O)c2cc3c(-c4ccc(OC)c(OC)c4)nn(C)c3s2)CC1,nt,12.2,i,i,i,i,i
O=C(c1ccc2c3c(cccc13)CC2)N1CCOCC1,nt,5.3,i,i,i,i,i
Cc1ccc(S(=O)(=O)N[C@@H]2CC[C@@H](CC(=O)NCc3ccccc3F)O[C@H]2CO)cc1,i,nt,nt,nt,nt,i,nt
CC(=O)N(C)C[C@H]1Oc2cc(C#Cc3ccccc3)ccc2S(=O)(=O)N([C@@H](C)CO)C[C@@H]1C,i,nt,nt,nt,nt,i,nt
O=C1/C(=C/c2ccc(Cl)cc2)SC(=S)N1CCC(=O)N1CCCCC1CCO (stereo not given),i,i,i,i,i,i,nt
CCC(Cc1ccccc1)NC(=O)C1=C(C)C(=O)OC12CCC(C)CC2 (stereo not given),i,7.7,i,i,i,i,i
Cc1cccn2c(=O)c(/C=C(\C#N)C(N)=O)c(N3CCN(c4ccccc4)CC3)nc12,i,6.9,i,i,nt,i,i
COc1cccc(CNC(=O)C[C@@H]2C=C[C@H](NC(=O)C3CCC3)[C@H](CO)O2)c1,i,nt,nt,nt,nt,i,nt
C[C@@H]1CN([C@@H](C)CO)S(=O)(=O)c2ccc(-c3ccccc3F)cc2O[C@H]1CN(C)Cc1cccnc1,i,nt,nt,nt,nt,i,nt
CCN(CC)CCN(C(=O)CN1C(=O)c2ccccc2C1=O)c1nc2cc3c(cc2s1)OCO3,i,10.3,i,i,i,i,i
COC(=O)c1ccccc1NC(=O)CSc1ccc(C)cc1,nt,7.3,i,i,i,i,i
O=C(CN1CCC(Cc2ccccc2)CC1)N1CCc2ccccc2C1,i,9.0,i,i,i,nt,i
CCC(=O)/C=C1/Sc2ccccc2N1CC,nt,i,i,i,i,i,nt
COCCNc1c2c(nc3ccccc13)CCC2,i,i,i,i,i,i,nt
COc1ccccc1C(=O)COC(=O)c1cc(S(=O)(=O)N2CCCCC2)ccc1N1CCOCC1,i,i,i,nt,i,nt,nt
O=C(O)Cc1cn(Cc2ccc(F)cc2)c2ccccc12,i,7.4,i,i,i,nt,i
